How the values were obtained:
Details in all cases: concentration: 1 μM, replicates: in singlicate; n = 1
[1] = test system: RPS6KA5(Kin.Dom.2-C-terminal)
[2] = test system: T1, RSK1(Kin.Dom.1-N-terminal)
T1 construct: gene RPS6KA1

[3] = test system: T2, RSK1(Kin.Dom.2-C-terminal)
T2 construct: gene RPS6KA1

[4] = test system: T3, RSK2(Kin.Dom.1-N-terminal)
T3 construct: gene RPS6KA3

[5] = test system: T4, RSK2(Kin.Dom.2-C-terminal)
T4 construct: gene RPS6KA3

[6] = test system: T5, RSK3(Kin.Dom.1-N-terminal)
T5 construct: gene RPS6KA2

[7] = test system: T6, RSK3(Kin.Dom.2-C-terminal)
T6 construct: gene RPS6KA2

[8] = test system: T7, RSK4(Kin.Dom.1-N-terminal)
T7 construct: gene RPS6KA6

[9] = test system: T8, RSK4(Kin.Dom.2-C-terminal)
T8 construct: gene RPS6KA6

S6K1 = test system: S6K1
SBK1 = test system: SBK1
SGK2 = test system: SGK2
SGK3 = test system: SGK3
SGK = test system: SGK
SIK2 = test system: SIK2
SIK = test system: SIK
SLK = test system: SLK
SNARK = test system: T9, SNARK
T9 construct: gene NUAK2

SNRK = test system: SNRK
SRC = test system: SRC
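Note: KINOMEscan kinase panel screen.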

Compound | %Inh [1] [%] | %Inh [2] [%] | %Inh [3] [%] | %Inh [4] [%] | %Inh [5] [%] | %Inh [6] [%] | %Inh [7] [%] | %Inh [8] [%] | %Inh [9] [%] | %Inh (S6K1) [%] | %Inh (SBK1) [%] | %Inh (SGK2) [%] | %Inh (SGK3) [%] | %Inh (SGK) [%] | %Inh (SIK2) [%] | %Inh (SIK) [%] | %Inh (SLK) [%] | %Inh (SNARK) [%] | %Inh (SNRK) [%] | %Inh (SRC) [%]
O=C(c1ccc(-c2cc(-c3c[nH]nc3-c3ccccn3)ccn2)cc1)N1CCCC1 [GW792479] | 11 | 4 | 0 | 14 | 39 | 0 | 12 | 0 | 19 | 7 | 0 | 8 | 0 | 0 | 12 | 19 | 3 | 0 | 0 | 17
CNc1nccc(-c2c(-c3ccc(F)cc3)ncn2C2CCN(C)CC2)n1 [SB-222903] | 12 | 0 | 32 | 5 | 0 | 0 | 0 | 0 | 73 | 0 | 0 | 0 | 0 | 0 | 17 | 0 | 0 | 0 | 0 | 0
Cc1cc(N2CCC(NS(=O)(=O)c3ccc(F)cc3)CC2)nc(Nc2cccc(C#N)c2)n1.O=C(O)C(F)(F)F [GSK1653537] | 0 | 7 | 0 | 3 | 20 | 18 | 0 | 62 | 10 | 0 | 0 | 0 | 0 | 0 | 0 | 0 | 13 | 0 | 0 | 5
CCC(CC)(CC)n1cnc2c(N)ncnc21 [SKF-97620] | 4 | 0 | 34 | 41 | 10 | 0 | 22 | 40 | 2 | 16 | 51 | 3 | 15 | 0 | 1 | 0 | 24 | 28 | 30 | 0
Cn1ccc2ncnc(Nc3ccc(Oc4cccc(Cl)c4)c(Cl)c3)c21 | 11 | 13 | 0 | 20 | 0 | 19 | 10 | 29 | 14 | 0 | 15 | 11 | 10 | 0 | 0 | 37 | 33 | 13 | 0 | 12
COc1ccc(NC(=O)c2ccc(-c3cc(-c4nnc(C)o4)ccc3C)cc2)cc1 [GW595885] | 0 | 17 | 0 | 0 | 0 | 0 | 0 | 0 | 5 | 4 | 26 | 2 | 0 | 1 | 0 | 0 | 10 | 0 | 0 | 0
Cc1cccc(-c2nc(Nc3ccc4[nH]nnc4c3)c3ccccc3n2)n1 [GW867587] | 0 | 0 | 16 | 12 | 0 | 0 | 12 | 0 | 0 | 0 | 0 | 0 | 0 | 0 | 0 | 0 | 0 | 0 | 0 | 26
Cl.O=S(=O)(c1cccc(F)c1)c1ccc(Nc2ncnc3cc(Br)sc23)cc1Cl [GSK306886] | 4 | 17 | 17 | 0 | 0 | 0 | 31 | 0 | 14 | 0 | 0 | 0 | 6 | 0 | 0 | 0 | 8 | 14 | 0 | 0
CSc1nn2c(=O)cc(N3CCOCC3)nc2n1Cc1cccc(Cl)c1Cl [GSK2347225] | 8 | 18 | 15 | 0 | 0 | 10 | 0 | 0 | 9 | 0 | 6 | 8 | 1 | 0 | 72 | 13 | 18 | 8 | 0 | 26
NC(=O)c1sc(-n2cnc3ccccc32)cc1OCc1ccccc1F [GSK1024306] | 0 | 0 | 32 | 9 | 31 | 0 | 0 | 0 | 82 | 0 | 21 | 0 | 0 | 4 | 0 | 4 | 63 | 29 | 0 | 14
CCCc1ccc(S(=O)(=O)NC2CCN(c3ccnc(Nc4ccc(OC)cc4)n3)C2)cc1 (stereo not drawn) [GSK1379737] | 7 | 0 | 0 | 2 | 13 | 0 | 0 | 0 | 0 | 16 | 100 | 6 | 0 | 0 | 0 | 0 | 15 | 0 | 0 | 0
FC(F)(F)c1ccc(-c2nn3ncccc3c2-c2ccnc(Nc3cccc(C(F)(F)F)c3)n2)cc1 [GW828205] | 3 | 12 | 0 | 0 | 6 | 0 | 0 | 0 | 3 | 0 | 0 | 0 | 18 | 0 | 0 | 47 | 21 | 0 | 0 | 0
Cc1ccc(C)c(NC(=O)NCCNc2ccnc(Nc3ccc(F)cc3)n2)c1 [GSK1379878] | 5 | 0 | 0 | 0 | 0 | 0 | 0 | 0 | 0 | 0 | 0 | 0 | 0 | 0 | 0 | 0 | 0 | 0 | 0 | 0
CSc1ccc(NC2=C(c3ccccc3Cl)C(=O)NC2=O)cc1 [SB-342411] | 1 | 6 | 15 | 0 | 0 | 1 | 0 | 0 | 0 | 1 | 1 | 0 | 14 | 0 | 5 | 0 | 98.7 | 19 | 0 | 38
COc1ccc(Nc2nccc(N3CCC(NC(=O)c4cccc(NC(C)=O)c4)C3)n2)cc1 (stereo not drawn) [GSK1379732] | 20 | 0 | 0 | 0 | 16 | 23 | 6 | 0 | 27 | 0 | 21 | 3 | 3 | 15 | 0 | 0 | 6 | 3 | 0 | 0
CC(=O)Nc1n[nH]c2ncc(-c3ccccc3)cc12 [SB-548492] | 0 | 1 | 100 | 20 | 0 | 41 | 0 | 36 | 12 | 50 | 4 | 9 | 14 | 20 | 12 | 14 | 20 | 3 | 1 | 0
Fc1ccc(-c2ncn(CCCNCc3ccccc3)c2-c2ccncc2)cc1 | 7 | 0 | 22 | 0 | 22 | 16 | 21 | 0 | 31 | 19 | 0 | 19 | 0 | 30 | 0 | 9 | 35 | 5 | 5 | 24
Cl.Fc1ccccc1COc1ccc(Nc2ncnc3ccc(-c4nnc(C(F)(F)F)o4)cc23)cc1Cl [GW424170] | 0 | 1 | 1 | 0 | 0 | 0 | 0 | 0 | 2 | 0 | 0 | 0 | 0 | 0 | 0 | 1 | 20 | 0 | 0 | 0
Nc1nc(-c2cccnc2)c(-c2ccnc3ccccc23)s1 [GW684083] | 0 | 11 | 22 | 3 | 27 | 8 | 0 | 0 | 79 | 18 | 17 | 9 | 0 | 45 | 0 | 4 | 18 | 0 | 0 | 2
Fc1cccc(COc2ccc(Nc3ncnc4sc(-c5ccc[nH]5)cc34)cc2Cl)c1 [GW707818] | 20 | 25 | 8 | 0 | 0 | 0 | 5 | 0 | 5 | 0 | 0 | 0 | 19 | 0 | 0 | 0 | 24 | 15 | 1 | 0
Cl.c1ccc(Cn2ncc3cc(Nc4ncnc5ccccc45)ccc32)cc1 [GW273749] | 5 | 11 | 3 | 0 | 0 | 0 | 0 | 0 | 17 | 4 | 7 | 0 | 0 | 0 | 0 | 0 | 0 | 10 | 0 | 10
